Results: publication PMC5540273 (PLoS ONE, 2017)

tested on: PFTAIRE2; details: concentration: 1 μM, replicates: in singlicate; n = 1
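Also: KINOMEscan kinase panel screen.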

Structure (SMILES) | %Inh [%]
FC(F)(F)c1ccc(/C=C/c2cncnc2Nc2ccc3[nH]c(Cc4ccccc4)nc3c2)cc1 [GW709199] | 33
O=C(Nc1cccc(-c2nn3ccccc3c2-c2ccnc(Nc3cccc(F)c3)n2)c1)c1c(F)ccc(F)c1Cl [GSK357952] | 20
O=C(Nc1ccccc1F)NC1CCN(c2ccnc(Nc3ccc(F)cc3)n2)CC1 [GSK1379800] | 5
Cc1occc1-c1ncc(OC[C@@H](N)Cc2c[nH]c3ccccc23)cc1-c1ccc2[nH]nc(C)c2c1.O=C(O)C(F)(F)F [GSK682037] | 16
C[C@@H]1CC[C@@H](C(=O)Nc2ccccc2)CN1c1cc(-c2ccc3c(N)n[nH]c3c2)nc(N)n1 [GSK2286062] | 7
Cl.NC(=O)c1cccc(Nc2nccc(Nc3ccc(Oc4c(Cl)cccc4Cl)c(Cl)c3)n2)c1 [GW659009] | 15
Cc1ccc(C(=O)Nc2ccc(Nc3ccnc4cc(-c5nccs5)ccc34)cc2O)cc1.Cl [GW494702] | 7
CNC(=O)c1ccccc1Nc1nc(Nc2ccc(N3CCOCC3)cc2)ncc1Cl.Cl [GSK1576028] | 43
COc1cc(Nc2nccc(-c3c(-c4cccc(NC(=O)c5c(F)cccc5F)c4)nn4ccccc34)n2)cc(OC)c1OC [GSK323521] | 25
Nc1ncnc2c1nc(-c1ccccc1)n2-c1ccccc1 [SKF-97293] | 6
Fc1ccc(-c2ncn(C3CCNCC3)c2-c2ccnc(Oc3ccc(-c4ccccc4)cc3)n2)cc1 [SB-245391] | 13
Cl.Cl.NCC(NCc1ccc(-c2ccnc3[nH]ccc23)s1)c1ccccc1 (stereo not shown) [GSK1321565] | 4
CC(=O)N1CCN(c2ccc(Nc3nccc(-c4sc(C(C)C)nc4-c4cccc(NS(=O)(=O)c5cccc(Cl)c5)c4)n3)cn2)CC1 [GSK1660437] | 49
COc1ccc(Nc2nccc(N3CCC(NC(=O)Nc4cccc(OC)c4)C3)n2)cc1 (stereo not shown) [GSK1379742] | 10
Cl.Cl.NCC(NC(=O)c1cc(-c2ccccc2)c(-c2ccnc3[nH]ccc23)s1)c1ccccc1 (stereo not shown) [GSK1321561] | 6
O=C(Nc1n[nH]c2cc(-c3ccoc3)ccc12)C1CC1 [SB-738481] | 21
Cl.c1ccc(-c2ccc3c(Nc4ccc5[nH]ccc5c4)ccnc3c2)nc1 [GW440138] | 0
COc1cc(Nc2nccc(-c3c(-c4cccc(NC(=O)c5c(F)cccc5F)c4)nn4ncccc34)n2)cc(OC)c1OC [GSK327238] | 4
CCCCc1nn2ncccc2c1-c1ccnc(Nc2ccc(N3CCN(C)CC3)cc2)n1 [GW684941] | 0

Structure (SMILES) | %Inh [%]
Nc1ncc(-c2ccc3nccc(-c4ccncc4)c3c2)cc1S(=O)(=O)N1CCOCC1 [GSK1627798] | 39
Cc1ccc(S(=O)(=O)Nc2ccc(Nc3nccc(Nc4cccc5[nH]ncc45)n3)cc2)cc1 [GSK581271] | 12
COc1ccc(Nc2nccc(NCCNC(=O)c3cc4ccccc4s3)n2)cc1 [GSK1379896] | 14
NCCCC(NC(=O)c1cc(Br)c(-c2ccnc3[nH]ccc23)s1)c1ccccc1.O=C(O)C(F)(F)F.O=C(O)C(F)(F)F (stereo not shown) [GSK1287544] | 25
CC(C)c1nc(-c2cccc(NS(=O)(=O)c3c(F)cccc3F)c2F)c(-c2ccnc(Nc3ccc(N4CCOCC4)nc3)n2)s1 [GSK2008607] | 94.6
O=C(NC1CCN(c2ccnc(Nc3ccc(F)cc3)n2)C1)c1cc2ccccc2s1 (stereo not shown) [GSK1379716] | 25
Nc1ncc(-c2cccnc2)c2scc(-c3ccc4c(c3)CCN4C(=O)Cc3ccccc3)c12 [GSK683281] | 33
CC(C)(C)c1ccc2nccc(Nc3cccc(O)c3)c2c1 [GW856795] | 0
COc1cccc(C2=C(Nc3ccc(Cl)c(C(=O)O)c3)C(=O)NC2=O)c1 [SB-390769] | 0
Cc1ccc(F)c(C(=O)Nc2cccc(-c3nn4ccccc4c3-c3ccnc(Nc4cccc(F)c4)n3)c2)c1F [GSK361061] | 18
O=C(Nc1n[nH]c2nc(-c3ccc(O)cc3)ccc12)C1CC1 [SB-710363] | 28
c1ccc(-c2n[nH]cc2Nc2ccnc3ccccc23)nc1 [GW694077] | 16
CCn1c(-c2nonc2N)nc2c(C#CC(C)(C)O)ncc(OCCCCN)c21.O=C(O)C(F)(F)F.O=C(O)C(F)(F)F [GSK507274] | 6
O=C(Nc1cccc(-c2nn3ccccc3c2-c2ccnc(Nc3cccc(C(F)(F)F)c3)n2)c1)c1c(F)cccc1F [GSK292658] | 15
Nc1n[nH]c2cnc(-c3ccccc3)cc12 [SB-642124] | 3
CN(c1ccc(NC(=O)Nc2cc(C(F)(F)F)ccc2F)cc1)c1ccnc(Nc2ccc(S(N)(=O)=O)cc2)n1 [GW809893] | 96.5
Clc1ccc(-c2nn3ncccc3c2-c2ccnc(Nc3ccc4c(c3)OCCO4)n2)cc1 [GW829116] | 0
Cn1cc(-c2[nH]c3cc(NC(=O)[C@H](N)C4CCCCC4)cc4c3c2C=NNC4=O)cn1 | 5
